Results published in PubChem BioAssay (NCI).
This is part of a sample that, as a whole, favours compounds with a hit. Of some 79,000 tested, about 15% had one in any assay. A number with no mark means an inactive call. Calls of active or inactive are those of the source. Rule as the data show it: active = growth inhibition above about 70%; inactive = the rest.

assay: NCI Yeast Anticancer Drug Screen. Data for the rad14 strain (AID 159);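 also: 0% = growth of vehicle-treated control cultures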; details: S. cerevisiae rad14 strain growth inhibition; at 1.2 µM; stronger effect = higher value
Summary of the method: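 Test compounds were applied to a repair-deficient yeast strain. Its growth was then compared with that of cultures given vehicle alone, and inhibition was expressed relative to those controls.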

| SMILES | growth inhibition |
| --- | --- |
| Cc1cccc2c(C(O)CBr)cc(-c3ccc(Cl)cc3)nc12 (stereo not given) | -4% |
| CN(C)C[C@H]1CC[C@@H](CN(C)C)C1=O | 16% |
| CC1=C(SCCO)C(=O)c2ccccc2C1=O | 2% |
| COC(=O)CCNc1c2ccccc2nc2cccc([N+](=O)[O-])c12 | 99% (active) |
| CC(/C=C/c1ccc2c(c1)OCO2)[N+](=O)[O-] (stereo not given) | 18% |
| COC(=O)C1=C(C)NC(C)=C(C(=O)OCCCN2CCC(c3ccccc3)(c3ccccc3)CC2)C1c1cccc([N+](=O)[O-])c1 (stereo not given) | 20% |
| CCOC(=O)c1cnc2c(C(F)(F)F)cccc2c1N=[N+]=[N-] | 3% |
| O=[N+]([O-])c1cc2no[n+]([O-])c2cc1N1CCCCC1 | -8% |
| COC(=O)c1ccc(NCC2=CC(=O)C=CC2=O)cc1O | 33% |
| CCCCCCCCNC(=O)C1=C(C)NC(C)=C(C(=O)NCCCCCCCC)C1 | 1% |
| S=C(Nc1ccc(Cl)c(Cl)c1)SCc1ccc2c(c1)OCO2 | 4% |
| O=S(=O)(CCCl)c1ccccc1Cl | -2% |
| Nc1ccccc1CC(O)C(=O)O (stereo not given) | -3% |
| CN(C)c1ccc(Sc2ccc3nc(N)nc(N)c3c2)cc1 | -15% |
| CC(C)C1=CCC2C(=C1)CCC1C(C)(C(=O)O)CCCC21C (stereo not given) (tested in a mixture with another compound) | 13% |
| Cc1ccc(S(=O)(=O)Oc2cc(Cl)c(Cl)cc2Cl)cc1 | -4% |
| CSC(=S)Nc1cc(C)ccn1 | -26% |
| CC(C)c1cc(C(C)C)c(O)c(C([O-])[O-])c1.CC(C)c1cc(C(C)C)c(O)c(C([O-])[O-])c1.CC(C)c1cc(C(C)C)c(O)c(C([OH2+])[OH2+])c1.CC(C)c1cc(C(C)C)c(O)c(C([OH2+])[OH2+])c1.[Cu+2].[Cu+2].[OH3+].[OH3+] | 5% |
| Cc1cc(I)ccc1N | 1% |
| CC(Br)C(=O)c1ccc2cc(Br)c3ccccc3c2c1 (stereo not given) | 0% |

| SMILES | growth inhibition |
| --- | --- |
| O=C(Nc1ccccc1)OCCc1ccc(Cl)c(Cl)c1 | -5% |
| O=Cc1cccc2ccc3ccccc3c12 | -1% |
| O=[N+]([O-])CC(SCc1ccccc1)c1ccc2c(c1)OCO2 (stereo not given) | -2% |
| CC1(Cl)CC(O)C2(CC1Br)C1(C)OC1C1OC1(Br)C2(C)C (stereo not given) | -18% |
| Cc1cc(O)cc(O)c1N=Nc1ccc([N+](=O)[O-])cc1 | -18% |
| CCCCCCCCCCCCCC[N+](C)(CC(=O)[O-])Cc1ccccc1 (stereo not given) | 10% |
| CC1=NN(c2cccc(Cl)c2)C(=O)C1 | -4% |
| CC(=O)OCc1ccc(O)c(C=O)c1 | -5% |
| Cc1ccc2ccc3cccc4ccc1c2c34 | 1% |
| Cc1nc(-[n+]2nc(-c3ccncc3)nn2-c2ccccc2)sc1C | -2% |
| C(CCSC1=NCCN1)CSC1=NCCN1 (tested in a mixture with another compound) | 5% |
| CCCCCCCCCCC(=O)Cl | -1% |
| COC1C=COC2(C)Oc3c(C)c(O)c4c(c3C2=O)/C(=N/C2CCC(O)OC2C)C=C(NC(=O)/C(C)=C\C(=O)C2CC2C(O)C(C)C(O)C(C)C(OC(C)=O)C1C)C4=O (stereo not given) | -4% |
| S=c1[nH]nc(Nc2ccc(Cl)cc2)s1 | -3% |
| O=C1CSC(/C=C/c2ccccc2)N1c1ccc(-c2ccc(-n3c(-c4ccccc4)nc4ccccc4c3=O)cc2)cc1 (stereo not given) | 1% |
| O=C1C=CC(=O)N1c1ccc2c(c1)Cc1cc(NC(=O)C(F)(F)F)ccc1-2 | 20% |
| Brc1ccc(-c2cc3c(cc2C2SCCS2)OCO3)cc1 | -35% |
| Oc1ccc2ccccc2c1C(c1ccc(Cl)cc1)c1c(O)ccc2ccccc12 | -61% |
| C[CH2][Sn]([CH2]C)([O]C(=O)C(OC(C)=O)c1ccccc1)[O]C(=O)C(OC(C)=O)c1ccccc1 (stereo not given) | -2% |
| Cc1ccc2ccc(O)cc2c1 | -18% |

same assay, conditions: S. cerevisiae rad14 strain growth inhibition; at 3.7 µM; stronger effect = higher value

| SMILES | growth inhibition |
| --- | --- |
| Cc1cccc2c(C(O)CBr)cc(-c3ccc(Cl)cc3)nc12 (stereo not given) | 3% |
| CN(C)C[C@H]1CC[C@@H](CN(C)C)C1=O | 20% |
| CC1=C(SCCO)C(=O)c2ccccc2C1=O | 3% |
| COC(=O)CCNc1c2ccccc2nc2cccc([N+](=O)[O-])c12 | 99% (active) |
| CC(/C=C/c1ccc2c(c1)OCO2)[N+](=O)[O-] (stereo not given) | 61% |
| COC(=O)C1=C(C)NC(C)=C(C(=O)OCCCN2CCC(c3ccccc3)(c3ccccc3)CC2)C1c1cccc([N+](=O)[O-])c1 (stereo not given) | 76% (active) |
| CCOC(=O)c1cnc2c(C(F)(F)F)cccc2c1N=[N+]=[N-] | 4% |
| O=[N+]([O-])c1cc2no[n+]([O-])c2cc1N1CCCCC1 | 56% |
| COC(=O)c1ccc(NCC2=CC(=O)C=CC2=O)cc1O | 61% |
| CCCCCCCCNC(=O)C1=C(C)NC(C)=C(C(=O)NCCCCCCCC)C1 | 0% |
| S=C(Nc1ccc(Cl)c(Cl)c1)SCc1ccc2c(c1)OCO2 | 54% |
| O=S(=O)(CCCl)c1ccccc1Cl | 11% |
| Nc1ccccc1CC(O)C(=O)O (stereo not given) | 6% |
| CN(C)c1ccc(Sc2ccc3nc(N)nc(N)c3c2)cc1 | -4% |
| CC(C)C1=CCC2C(=C1)CCC1C(C)(C(=O)O)CCCC21C (stereo not given) (tested in a mixture with another compound) | 22% |
| Cc1ccc(S(=O)(=O)Oc2cc(Cl)c(Cl)cc2Cl)cc1 | 4% |
| CSC(=S)Nc1cc(C)ccn1 | -12% |
| CC(C)c1cc(C(C)C)c(O)c(C([O-])[O-])c1.CC(C)c1cc(C(C)C)c(O)c(C([O-])[O-])c1.CC(C)c1cc(C(C)C)c(O)c(C([OH2+])[OH2+])c1.CC(C)c1cc(C(C)C)c(O)c(C([OH2+])[OH2+])c1.[Cu+2].[Cu+2].[OH3+].[OH3+] | 14% |
| Cc1cc(I)ccc1N | -15% |
| CC(Br)C(=O)c1ccc2cc(Br)c3ccccc3c2c1 (stereo not given) | -1% |

| SMILES | growth inhibition |
| --- | --- |
| O=C(Nc1ccccc1)OCCc1ccc(Cl)c(Cl)c1 | 1% |
| O=Cc1cccc2ccc3ccccc3c12 | 1% |
| O=[N+]([O-])CC(SCc1ccccc1)c1ccc2c(c1)OCO2 (stereo not given) | 36% |
| CC1(Cl)CC(O)C2(CC1Br)C1(C)OC1C1OC1(Br)C2(C)C (stereo not given) | -14% |
| Cc1cc(O)cc(O)c1N=Nc1ccc([N+](=O)[O-])cc1 | -21% |
| CCCCCCCCCCCCCC[N+](C)(CC(=O)[O-])Cc1ccccc1 (stereo not given) | 30% |
| CC1=NN(c2cccc(Cl)c2)C(=O)C1 | -21% |
| CC(=O)OCc1ccc(O)c(C=O)c1 | -2% |
| Cc1ccc2ccc3cccc4ccc1c2c34 | 0% |
| Cc1nc(-[n+]2nc(-c3ccncc3)nn2-c2ccccc2)sc1C | -3% |
| C(CCSC1=NCCN1)CSC1=NCCN1 (tested in a mixture with another compound) | 27% |
| CCCCCCCCCCC(=O)Cl | -2% |
| COC1C=COC2(C)Oc3c(C)c(O)c4c(c3C2=O)/C(=N/C2CCC(O)OC2C)C=C(NC(=O)/C(C)=C\C(=O)C2CC2C(O)C(C)C(O)C(C)C(OC(C)=O)C1C)C4=O (stereo not given) | -4% |
| S=c1[nH]nc(Nc2ccc(Cl)cc2)s1 | 1% |
| O=C1CSC(/C=C/c2ccccc2)N1c1ccc(-c2ccc(-n3c(-c4ccccc4)nc4ccccc4c3=O)cc2)cc1 (stereo not given) | 2% |
| O=C1C=CC(=O)N1c1ccc2c(c1)Cc1cc(NC(=O)C(F)(F)F)ccc1-2 | 31% |
| Brc1ccc(-c2cc3c(cc2C2SCCS2)OCO3)cc1 | -24% |
| Oc1ccc2ccccc2c1C(c1ccc(Cl)cc1)c1c(O)ccc2ccccc12 | -54% |
| C[CH2][Sn]([CH2]C)([O]C(=O)C(OC(C)=O)c1ccccc1)[O]C(=O)C(OC(C)=O)c1ccccc1 (stereo not given) | -3% |
| Cc1ccc2ccc(O)cc2c1 | -20% |
